This is a sample that favours compounds with a hit; in the whole collection about 6.5% have one here.
VACV mCherry inh: qHTS for Stage-Specific Inhibitors of Vaccinia Orthopoxvirus: mCherry Reporter Primary qHTS. Potency, µM (series often up to 36.5 µM), inactives show at the highest dose activity change, negative = inhibition, actives largely listed as inhibitors. AID 720579, 2013. Vaccinia virus mCherry reporter infection, fluorescence. actives 0.63% (n = 310,000); calls by dose curve; tested in A549 cells; also: potency is read from the fitted curve at half-maximal effect; nearly all actives have a fitted effect of over 35% in size
LASV entry inh: qHTS for Inhibitors of binding or entry into cells for Lassa Virus | Lassa virus pseudotype entry inhibition, cell reporter | Potency, µM (series often up to 37.9 µM), for inactives: at the highest dose activity change, negative = inhibition, usual class: inhibitors | actives 1.2% (n = 300,000) | AID 540256, 2011; calls by dose curve; tested in HEK293 cells; also: potency is read from the fitted curve at half-maximal effect; nearly all actives have a fitted effect of over 50% in size
FMDV inh: High Throughput Screening for Foot and Mouth Disease Virus Antivirals. FMDV antiviral cell-based qHTS. Potency, µM (highest dose often 57.9 µM), without a hit: at the highest dose activity change, negative = inhibition, usual class: inhibitors. actives 1.2% (n = 410,000). AID 1159524, 2015; calls by dose curve; tested in HEK293T cells; also: read-out not given here; potency is read from the fitted curve at half-maximal effect; nearly all actives have a fitted effect of over 45% in size
Vaccinia Venus: qHTS for Stage-Specific Inhibitors of Vaccinia Orthopoxvirus: Venus Reporter Primary qHTS | Vaccinia virus Venus reporter expression, fluorescence | Potency, µM (series often up to 36.5 µM), for inactives: top-dose activity change, negative = inhibition, hits mostly inhibitors | actives 0.46% (n = 330,000); calls by dose curve; tested in A549 cells; also: potency is read from the fitted curve at half-maximal effect; nearly all actives have a fitted effect of over 30% in size
Marburg entry inh: qHTS for inhibitors of binding or entry into cells for Marburg Virus. Marburg virus pseudotyped entry inhibition, cell reporter. Potency, µM (titrated, usually from 37.8 µM), for inactives: at the top dose activity change, negative = inhibition, most hits filed as inhibitors. actives 1.8% (n = 300,000); calls by dose curve; tested in HEK293 cells; also: potency is read from the fitted curve at half-maximal effect
HCMV inh: qHTS Assay for inhibitors of the human cytomegalovirus (HCMV); actives 4.5% (n = 410,000); activity change, negative = inhibition, % at 57.5 µM; HFF cells, HCMV-luciferase reporter, 72 h; stronger effect = lower value; in the data active = activity change below about -60%; inconclusive = no clear call, values can overlap the other calls; inactive = above about -39%
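Luciferase read-out from HCMV-luciferase-infected HFFs (MOI 1 PFU/cell) 72 h post infection at 37C; compounds added after 16 h cell attachment; activity normalized between buffer-only basal and Salinomycin (10uM) inhibitor controls.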
* hit, by the source's call; [ ] = dose if it differs, or a comment. % is scaled to controls: 0 for no effect and ±100 for the full control effect.

How did CCN(CC)C(=O)C1=C(C)N(Cc2ccc(C(C)(C)C)cc2)C(=O)C(CC(=O)NC(c2ccccc2)c2ccccc2)C1 (stereo not given) do in these assays?
VACV mCherry inh: inconclusive; FMDV inh: inconclusive; Vaccinia Venus: 13µM*; HCMV inh: -18

How did NC(Cc1ccc(C(F)(F)F)cc1)c1csc(Nc2ccccn2)n1 (stereo not given) do in these assays?
VACV mCherry inh: 11µM*; FMDV inh: -17%; Vaccinia Venus: inconclusive; HCMV inh: -19

How did CNc1cc(C(=O)O)nc2ccccc12 do in these assays?
VACV mCherry inh: 36%; Vaccinia Venus: -10%

How did CCc1cc2c(nc1CC)CCN(CC/C(C)=N/OC[C@@H](O)[C@@H]1O[C@@H]3OC(C)(C)O[C@@H]3[C@H]1O)C2 do in these assays?
Marburg entry inh: -6%[14.2 µM]

How did c1ccc2c(c1)[nH]c1c(N3CCCC3)ncnc12 do in these assays?
LASV entry inh: -27%; FMDV inh: 13µM*; Vaccinia Venus: inconclusive; Marburg entry inh: inconclusive; HCMV inh: inconclusive

Results for CCCCOc1cccc(C(=O)Nc2cc(NC(=O)c3ccco3)ccc2OC)c1 ?
VACV mCherry inh: -3%; LASV entry inh: -24%[46.1 µM]; FMDV inh: 0%; Vaccinia Venus: -6%; Marburg entry inh: inconclusive; HCMV inh: -104*

Results for O=C1CCC/C1=c1\s/c(=C/c2cccnc2)c(=O)n1-c1ccccc1 ?
VACV mCherry inh: inactive; LASV entry inh: inconclusive; FMDV inh: -1%; Vaccinia Venus: -15%; Marburg entry inh: inconclusive; HCMV inh: -25

What do the screens show for `Cc1cc(N2CCN(C)CC2)nc2ccc(NC(=O)CCC(=O)N3CCN(c4ccc([N+](=O)[O-])cc4)CC3)cc12`?
VACV mCherry inh: inconclusive; LASV entry inh: -7%[46.1 µM]; FMDV inh: -17%; Vaccinia Venus: -29%; Marburg entry inh: inconclusive; HCMV inh: -64*

How did C=CCCCN1C=C(C(C)=O)C(c2ccccc2)NC1=O (stereo not given) do in these assays?
Marburg entry inh: 18%[14.2 µM]

Results for CCOC(=O)C1(C(F)(F)F)N=C(C(F)(F)F)Nc2cc(C)c(C)cc21 (stereo not given) ?
VACV mCherry inh: inactive; LASV entry inh: -5%; FMDV inh: -22%; Vaccinia Venus: -17%; Marburg entry inh: inconclusive; HCMV inh: -38

Results for Cn1c(=O)cc(SCC(=O)N2CCN(c3ccccc3F)CC2)c2cc(Cl)ccc21 ?
VACV mCherry inh: -6%; LASV entry inh: -22%[46.1 µM]; FMDV inh: -23%; Vaccinia Venus: 0%; Marburg entry inh: 1%[46.1 µM]; HCMV inh: -6

Results for O=C(CCCn1c(=S)[nH]c2ccsc2c1=O)Nc1ccc2c(c1)OCCO2 ?
VACV mCherry inh: -21%; FMDV inh: -18%; Vaccinia Venus: 1%; Marburg entry inh: 12%[46.1 µM]; HCMV inh: -75*

How did Cc1cc(Nc2ccccc2)n(-c2nc3ccccc3[nH]2)n1 do in these assays?
LASV entry inh: inconclusive; FMDV inh: -6%; Vaccinia Venus: inconclusive; Marburg entry inh: inconclusive; HCMV inh: -86*

Results for COc1ccc2oc(=O)c(C(=O)N3CCN(c4ccccc4C)CC3)cc2c1 ?
VACV mCherry inh: inactive; LASV entry inh: inconclusive; FMDV inh: 82%; Vaccinia Venus: -9%; Marburg entry inh: inconclusive; HCMV inh: inconclusive

What do the screens show for `N#CCS(=O)(=O)c1cccc[n+]1[O-]`?
HCMV inh: -2

What do the screens show for `O=C(Nc1ccc(F)c(F)c1)c1oc2ccccc2c1NC(=O)C1CCCO1` (stereo not given)?
VACV mCherry inh: 3%; LASV entry inh: 0%; FMDV inh: -9%; Vaccinia Venus: 4%; Marburg entry inh: 1%[46.1 µM]; HCMV inh: -65*

Screening data (PubChem)
